The record followed here is PubChem BioAssay (NCI).

This is part of a sample that, as a whole, favours compounds with a hit. Of some 83,000 tested, about 20% had one in any assay.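 Interpretation: 100, growth as untreated; towards 0, rising growth inhibition; 0, no net growth; 0 to -100, cell death. Compounds scoring below 10 were considered active.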 Values without a mark were called inactive. Calls of active or inactive are those of the source.

Among the test systems are DU-145 prostate; K-562 leukemia; MALME-3M melanoma; MDA-MB-231 breast; RXF 393 renal; SF-268 CNS; SF-295 CNS; SF-539 CNS; UACC-257 melanoma; M14 melanoma; HCT-15 colon; HT29 colon; SNB-19 CNS; U251 CNS; PC-3 prostate; SK-MEL-5 melanoma; UACC-62 melanoma; LOX IMVI melanoma; SK-MEL-28 melanoma; SNB-75 CNS.
Holding throughout (test): NCI-60 one-dose screen, 48 h (100 = growth as untreated, 0 = no growth, -100 = all killed)
Settings in all cases: 10 µM unless noted

Take `CCN(CC)CCCC(C)Nc1ccnc2cc(Cl)c(SCc3ccccc3)cc12` (stereo unspecified): the growth with DU-145 prostate was 25.4%; in the assay on K-562 leukemia it was -51.1% (active); in the assay with MALME-3M melanoma, -77.3% (active); in the assay with MDA-MB-231 breast, -78.5% (active); with RXF 393 renal, -91.1% (active); with SF-268 CNS, -66.3% (active). For the same compound, the growth in the assay with SF-295 CNS was -81.7% (active); in the assay with SF-539 CNS, -89.5% (active); with UACC-257 melanoma it was -79.2% (active); in the assay with M14 melanoma it was -88.2% (active); with HCT-15 colon, -68.8% (active); in the assay with HT29 colon, -56.4% (active). Besides, the growth with SNB-19 CNS was -34.9% (active); in the assay on U251 CNS it was -54.3% (active); in the assay with PC-3 prostate it was -7.16% (active); in the assay on SK-MEL-5 melanoma it was -94.9% (active); with UACC-62 melanoma, -90.8% (active); in the assay on LOX IMVI melanoma, -90.9% (active). In the assay on SK-MEL-28 melanoma, the growth was -82.5% (active).
Consider `O=C(NCCCNC(=O)OCc1ccc2c(Br)cc(Br)c(O)c2n1)OCc1ccc2c(Br)cc(Br)c(O)c2n1`, for which the growth was -80.8% (active) with DU-145 prostate; 3.3% (active) in the assay with K-562 leukemia; -87.8% (active) in the assay on MALME-3M melanoma; -68.5% (active) with MDA-MB-231 breast; -93.3% (active) in the assay with RXF 393 renal; 10.3% in the assay with SF-268 CNS. Moreover, the growth is 20% with SF-295 CNS; -96.8% (active) with SF-539 CNS; -37.5% (active) in the assay on UACC-257 melanoma; -65.8% (active) in the assay with M14 melanoma; -34.4% (active) in the assay with HCT-15 colon; -73% (active) in the assay on HT29 colon. The growth in the assay with SNB-19 CNS was 44.6%; in the assay with U251 CNS, -70.4% (active); in the assay with PC-3 prostate it was -25.5% (active); in the assay with SK-MEL-5 melanoma, -77.7% (active); with UACC-62 melanoma it was -87.1% (active); in the assay on LOX IMVI melanoma, -92% (active). The growth in the assay on SK-MEL-28 melanoma was -75.9% (active).
With `CCCSc1nc(N)nc2nc[nH]c12`, the growth in the assay on DU-145 prostate was 119%; in the assay on K-562 leukemia, 90.5%; in the assay with MALME-3M melanoma it was 249%; in the assay on MDA-MB-231 breast, 104%; in the assay on RXF 393 renal, 107%; in the assay with SF-268 CNS it was 108%. For the same compound, the growth was 120% in the assay with SF-295 CNS; 95.6% in the assay on SF-539 CNS; 105% in the assay with UACC-257 melanoma; 96% with M14 melanoma; 112% in the assay on HT29 colon; 108% in the assay on SNB-75 CNS. Further, the growth is 102% in the assay with SNB-19 CNS; 107% in the assay on U251 CNS; 99.4% in the assay with PC-3 prostate; 101% with SK-MEL-5 melanoma; 87.6% in the assay on UACC-62 melanoma; 99.3% in the assay on LOX IMVI melanoma. Also, the growth with SK-MEL-28 melanoma is 126%.
In the case of `CCCCCCNC(=O)Nc1ncnc2c1ncn2-c1ccccc1`, the growth in the assay on DU-145 prostate was 108%; in the assay on K-562 leukemia it was 106%; in the assay on MALME-3M melanoma it was 115%; in the assay with MDA-MB-231 breast, 92.8%; in the assay on RXF 393 renal, 106%; in the assay on SF-268 CNS it was 103%. Besides, the growth was 90.1% in the assay on SF-295 CNS; 94% in the assay with SF-539 CNS; 105% in the assay on UACC-257 melanoma; 104% with M14 melanoma; 99.4% in the assay with HT29 colon; 72.7% with SNB-75 CNS. Moreover, the growth is 94.2% in the assay on SNB-19 CNS; 94.8% in the assay on U251 CNS; 89.4% in the assay on PC-3 prostate; 98.3% with SK-MEL-5 melanoma; 97.6% in the assay with UACC-62 melanoma; 102% in the assay with LOX IMVI melanoma. Moreover, the growth in the assay with SK-MEL-28 melanoma is 104%.
As for `CCN=C1C=CC(=C(c2ccc(N(CC)CC)cc2)c2ccc(N(CC)CC)cc2)c2ccccc21`, the growth with DU-145 prostate is -96.5% (active); in the assay on K-562 leukemia it was -13.6% (active); with MALME-3M melanoma it was -82.6% (active); with MDA-MB-231 breast, -8.34% (active); in the assay on RXF 393 renal, -74.4% (active); in the assay with SF-268 CNS it was -18.6% (active). Moreover, the growth in the assay with SF-295 CNS is -80.9% (active); in the assay with SF-539 CNS, -82.9% (active); with UACC-257 melanoma, -69.9% (active); with M14 melanoma, -67% (active); in the assay on HT29 colon, -59.7% (active); with SNB-75 CNS, -22% (active). Moreover, the growth in the assay on SNB-19 CNS was -57.8% (active); with U251 CNS it was -89.1% (active); with PC-3 prostate it was -66.8% (active); in the assay on SK-MEL-5 melanoma it was -99.5% (active); in the assay on UACC-62 melanoma, -37.4% (active); with LOX IMVI melanoma, -64.6% (active). In the assay with SK-MEL-28 melanoma, the growth was -67.6% (active).
With `C[C@H]1[C@H](C)CC[C@]2(C(=O)O)CC[C@]3(C)C(=CC[C@@H]4[C@@]5(C)C/C(=C/c6cccnc6)[C@H](O)C(C)(C)[C@@H]5CC[C@]43C)[C@H]12`, the growth is 5% [100 µM] (active) in the assay on DU-145 prostate; 13.3% [100 µM] with K-562 leukemia; -24.2% [100 µM] (active) with MALME-3M melanoma; -17.6% [100 µM] (active) with MDA-MB-231 breast; -13.3% [100 µM] (active) in the assay with RXF 393 renal; 21.8% [100 µM] with SF-268 CNS. Further, the growth in the assay on SF-295 CNS was -27.3% [100 µM] (active); with SF-539 CNS, -42.1% [100 µM] (active); with UACC-257 melanoma, 0.776% [100 µM] (active); with M14 melanoma, 1.69% [100 µM] (active); with HT29 colon, -72.1% [100 µM] (active); in the assay on SNB-75 CNS it was -3.83% [100 µM] (active). Further, the growth in the assay on U251 CNS is -57.2% [100 µM] (active); in the assay with PC-3 prostate, 17.4% [100 µM]; in the assay on SK-MEL-5 melanoma it was -64.4% [100 µM] (active); with UACC-62 melanoma, -70.3% [100 µM] (active); in the assay on LOX IMVI melanoma, -91.8% [100 µM] (active); in the assay with SK-MEL-28 melanoma, -49.1% [100 µM] (active).
Regarding `c1ccc(-c2nc(N3CCCNCC3)c3nc(-c4ccccc4)oc3n2)cc1`, the growth with DU-145 prostate was -18.4% (active); in the assay with K-562 leukemia, 0.76% (active); in the assay with MALME-3M melanoma it was 76.9%; in the assay with MDA-MB-231 breast, -3.19% (active); with RXF 393 renal it was 27.1%; in the assay with SF-268 CNS, 52%. In addition, the growth was 96.2% in the assay with SF-295 CNS; 76.3% in the assay with SF-539 CNS; 100% in the assay with UACC-257 melanoma; 95.7% with M14 melanoma; -63.4% (active) in the assay on HT29 colon; 53.1% in the assay on SNB-75 CNS. The growth is 70.4% in the assay on SNB-19 CNS; -90.9% (active) with U251 CNS; -27.3% (active) with PC-3 prostate; 55.6% in the assay on SK-MEL-5 melanoma; -77.8% (active) in the assay on UACC-62 melanoma; -95.7% (active) in the assay with LOX IMVI melanoma. For the same compound, the growth with SK-MEL-28 melanoma was 83.7%.
In the case of `O=C(Nc1ccc(Cl)c(C(F)(F)F)c1)Nc1ccc(-c2cccnc2)cc1N1CCC(CO)CC1`, the growth with DU-145 prostate was 53.2%; with K-562 leukemia, 15.1%; with MALME-3M melanoma it was 43.1%; in the assay on MDA-MB-231 breast, -17.5% (active); with RXF 393 renal, 26.2%; in the assay on SF-268 CNS, 47.6%. The growth in the assay on SF-295 CNS was 17.8%; in the assay with SF-539 CNS, 18.9%; in the assay on UACC-257 melanoma it was 40.2%; in the assay with M14 melanoma, 24.1%; in the assay on HT29 colon, 9.16% (active); in the assay on SNB-75 CNS it was 85.4%. Further, the growth in the assay on SNB-19 CNS was 29.1%; with U251 CNS, 21%; with PC-3 prostate, 12.4%; in the assay on SK-MEL-5 melanoma it was 11.3%; in the assay with UACC-62 melanoma it was 37%; in the assay with LOX IMVI melanoma, 26.6%. In addition, the growth with SK-MEL-28 melanoma was 32.3%.
